The results in this text go back to PubChem BioAssay (NCI).

Common to all, as to assay: NCI-60 one-dose screen, 48 h (100 = growth as untreated, 0 = no growth, -100 = all killed)
Common to all, as to details: 10 µM unless noted

Experiment [1] relates to EKVX NSCLC.
In experiment [2] the test system is SN12C renal.
For experiment [3], the system named is UO-31 renal.
For experiment [4], the system named is TK-10 renal.
Experiment [5] deals with ACHN renal.
The test system of experiment [6] is CAKI-1 renal.
The subject of experiment [7] is A498 renal.
Experiment [8] deals with CCRF-CEM leukemia.
Experiment [9] deals with MOLT-4 leukemia.
Experiment [10] concerns RPMI-8226 leukemia.
In experiment [11] the test system is OVCAR-8 ovarian.
Experiment [12] concerns OVCAR-5 ovarian.
Experiment [13] has as its system OVCAR-4 ovarian.
The subject of experiment [14] is SK-OV-3 ovarian.
The test system of experiment [15] is IGROV1 ovarian.
Experiment [16] deals with HS 578T breast.
In experiment [17] the test system is NCI/ADR-RES ovarian.
Experiment [18] has as its system SR leukemia.
Experiment [19] has as its system OVCAR-3 ovarian.

This is part of a sample that, as a whole, favours compounds with a hit. Of some 83,000 tested, about 20% had one in any assay.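 Compound tested at a single concentration for 48 hours in 96-well plates; a percent growth value below 10 was scored as active.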 Unmarked numbers belong to inactive results. Active and inactive are the calls of the source.

Turning to `COc1cc(/C=N/n2c(CN3CCOCC3)nc3ccccc3c2=O)cc(OC)c1OC`, the growth in [1] is 107%; in experiment [2], 101%; in experiment [3], 87.7%; in experiment [4], 103%; in experiment [5], 103%; in experiment [6], 100%. In addition, the growth in experiment [7] is 81.8%; in [8] it was 104%; in experiment [9] it was 103%; in experiment [10] it was 107%; in [11], 96.1%; in experiment [12], 97.4%. Also, the growth is 104% in experiment [13]; 103% in experiment [14]; 98.3% in experiment [15]; 105% in experiment [16]; 101% in experiment [17].
For `Oc1c(CN2CCCC2)cc(COCc2ccc(Br)cc2)c2cccnc12`, the growth was 27.5% in [1]; 12% in [2]; -13.9% (active) in experiment [3]; 7.24% (active) in experiment [4]; 0.47% (active) in experiment [5]; 1.4% (active) in experiment [6]. Moreover, the growth in experiment [7] was -1.12% (active); in [9], -8.18% (active); in [18], 3.12% (active); in [10], 1% (active); in [11], -27% (active); in [12], 29.6%. Besides, the growth is -5.71% (active) in experiment [13]; -17.4% (active) in experiment [14]; -6.09% (active) in experiment [15]; -4.02% (active) in experiment [19]; 45.2% in experiment [16]; -40.9% (active) in experiment [17].
As for `Nc1cc2c3c(cccc3c1)C(=O)N(CCN1CCCC1)C2=O`, the growth in [1] was 73%; in [2], 31.9%; in experiment [3], 13.5%; in experiment [4], 105%; in [5], 4.18% (active); in experiment [6] it was 7.81% (active). Also, the growth in experiment [7] was 0.673% (active); in [8], 28.7%; in experiment [18], -6.11% (active); in experiment [10] it was 7.72% (active); in experiment [11], 34.4%; in [12], 65.6%. Besides, the growth in experiment [13] is 49.2%; in [14], 36.9%; in experiment [15], 8.96% (active); in experiment [19], 49.9%; in [16] it was 35.2%; in experiment [17] it was 35.1%.
Consider `Cn1cc(-c2csc(-c3ccccc3)n2)c2cccnc21`, for which the growth in [1] is 4.11% [100 µM] (active); in [2], -58.2% [100 µM] (active); in experiment [3], -28.7% [100 µM] (active); in experiment [4], -45.7% [100 µM] (active); in experiment [5] it was 0.882% [100 µM] (active); in experiment [6], -32.4% [100 µM] (active). In addition, the growth was -82.4% [100 µM] (active) in experiment [7]; -8.37% [100 µM] (active) in experiment [9]; 0.511% [100 µM] (active) in experiment [18]; 2.29% [100 µM] (active) in experiment [11]; -19.4% [100 µM] (active) in [13]; -30.1% [100 µM] (active) in [14]. Besides, the growth in experiment [15] is -20.7% [100 µM] (active); in experiment [19] it was -31.8% [100 µM] (active); in experiment [16], 20.8% [100 µM].
Regarding `Cc1ccccc1NC(=O)N/C(N)=N/c1nc(C)c(C)s1`, the growth is 55% in [1]; 39.7% in experiment [2]; 54.9% in [3]; 70.3% in experiment [4]; 46.5% in experiment [5]; 31.1% in [6]. The growth in [7] was -17.7% (active); in experiment [8], 13.3%; in experiment [9], 30.1%; in experiment [13], 49.7%; in experiment [14], 45.2%; in [15], 36.2%. For the same molecule, the growth in experiment [19] is -1.03% (active); in experiment [16], 23.6%; in experiment [17], 9.02% (active).
On to `CC(=O)N1C(=S)NC(=O)C1Cn1c(-c2ccccc2)nc2ccccc21` (configuration not stated), for which the growth in [1] was 96.3%; in [2], 98.6%; in experiment [3], 80.8%; in experiment [4], 121%; in experiment [5], 100%; in [6], 90.4%. Also, the growth in [7] was 70.7%; in experiment [8], 97.1%; in [9] it was 96.5%; in experiment [10], 97.3%; in [11], 102%; in experiment [12], 103%. Further, the growth was 102% in experiment [13]; 94.3% in experiment [14]; 92.5% in experiment [15]; 101% in experiment [19]; 96% in experiment [16]; 102% in experiment [17].
With `CC(C)(C)OC(=O)Nc1ccc2c(c1)C(NC(=O)Nc1cccc(C#N)c1)CC(C)(C)O2` (configuration not stated), the growth is 32.2% in experiment [1]; 62.9% in [2]; 40.8% in experiment [3]; 39.3% in experiment [4]; 50.9% in experiment [5]; 39.2% in [6]. The growth in [7] was 57.5%; in experiment [8] it was 41.7%; in experiment [9], 17.1%; in experiment [10], 22.3%; in experiment [12] it was 87.6%; in [13] it was 38.6%. The growth in experiment [14] is 58%; in experiment [15] it was 46%; in [16] it was 85.5%; in [17], 48%.
